Measurements: ChEMBL document CHEMBL4513146, “CO-ADD screening of Karazin Kharkiv National University (Ukraine) compounds”
Entries with a potency or affinity are not part of this list.

The compounds below were run on Klebsiella pneumoniae. Conditions: Concentration 32 ug.mL-1;; ASSAY_TEST Inhibition of Bacterial Growth; detection method Absorption (OD600); MEDIA CAMHB; plate type 384well; NBS; CORNING #3640; time 18 hr.

| Compound | Inhibition [%] |
| --- | --- |
| Cc1ccc(Oc2nccn3c(=O)n(CC(=O)Nc4ccc(Cl)cc4F)nc23)cc1 | 8.24 |
| COc1ccc(-c2cc3c4nn(CC(=O)Nc5c(C)cc(C)cc5C)c(=O)n4ccn3n2)cc1 | 6.07 |
| Cc1nnc2ccc(S(=O)(=O)N(Cc3ccccc3F)c3ccc(F)c(F)c3)cn12 | 9.72 |
| N#Cc1cccc(NC(=O)CSc2nnc3c4cc(-c5ccccc5)nn4ccn23)c1 | 9.61 |
| O=C(Cn1nc2c(SCc3ccc(Cl)cc3)nccn2c1=O)N1CCN(c2ccccc2)CC1 | 2.24 |
| CC(C)NC(=O)CCn1c(=O)c2ccccc2n2c(=O)n(CC#N)nc12 | 10.9 |
| COc1ccc(C(=O)CSc2nnc3c(=O)n(-c4ccc(F)c(F)c4)ccn23)cc1 | 16.31 |
| COc1cccc(CNC(=O)CSc2nnc3c(=O)n(-c4ccc(C)c(C)c4)ccn23)c1OC | 8.73 |
| CCc1cccc(NC(=O)Cn2nc3c(Sc4ccc(C)cc4C)nccn3c2=O)c1 | -3.14 |
| CN(Cc1ccccc1)C(=O)CSc1nnc2c3cc(-c4ccccc4)nn3ccn12 | -0.25 |
| COC(=O)c1ccc(NC(=O)Cn2nc3c(N4CCOCC4)nccn3c2=O)cc1 | 12.49 |
| COc1cccc(NC(=O)Cn2nc3ccc(-c4ccc(Cl)cc4)nn3c2=O)c1 | 5.27 |
| CC(C)Sc1ccc2nn(CC(=O)Nc3ccc(Cl)cc3F)c(=O)n2n1 | 7.97 |
| COc1ccc(-c2cc3c4nn(CC(=O)Nc5cc(Cl)ccc5C)c(=O)n4ccn3n2)cc1 | 1.98 |
| COc1cccc(-n2ccn3c(SCC(=O)Nc4cc(Cl)ccc4OC)nnc3c2=O)c1 | 5.24 |
| O=C(Cn1nc2ccc(SCc3ccc(Cl)cc3)nn2c1=O)Nc1ccccc1 | 9.67 |
| COc1cc(NC(=O)Cn2nc3c(SC4CCCCC4)nccn3c2=O)cc(OC)c1 | 18.11 |
| O=C(Cn1nc2c3cc(F)ccc3ncn2c1=O)Nc1ccc2c(c1)OCO2 | 1.07 |
| Cc1ccc(NC(=O)Cn2nc3c4cc(-c5ccc(C)c(C)c5)nn4ccn3c2=O)c(C)c1 | -6.92 |
| Cc1ccc(-c2cc3c4nn(CC(=O)NCc5ccccc5)c(=O)n4ccn3n2)cc1C | 9.36 |

| Compound | Inhibition [%] |
| --- | --- |
| CCc1nnc2c(S(=O)(=O)N(Cc3ccc(F)cc3)c3cccc(Cl)c3)cccn12 | 0.19 |
| Cc1cccc(-c2nc(CSc3nc4ccccc4n4c(C(C)C)nnc34)c(C)o2)c1 | 12.8 |
| O=C(Cn1nc2ccc(SC3CCCCC3)nn2c1=O)Nc1ccc2c(c1)CCC2 | 11.52 |
| O=C(CSc1nc2ccccc2n2cnnc12)Nc1ccc2c(c1)OCCO2 | 4.35 |
| Cc1oc(-c2ccc(OC(C)C)cc2)nc1CSc1nc2ccccc2n2c(C(C)C)nnc12 | -1.3 |
| Cc1ccc(NC(=O)Cn2nc3c(SC4CCCCC4)nccn3c2=O)cc1 | 5.75 |
| Cc1cc(C)cc(N(Cc2ccccc2F)S(=O)(=O)c2cccn3c(C)nnc23)c1 | 2.04 |
| COc1ccc(NC(=O)Cn2nc3c4cc(-c5ccc(OC)cc5)nn4ccn3c2=O)cc1 | 12.45 |
| COc1ccc(NC(=O)Cn2nc3c(Sc4ccccc4)nc4ccccc4n3c2=O)cc1Cl | 5.63 |
| C=Cc1ccc(CN(c2ccc(F)c(F)c2)S(=O)(=O)c2cccn3cnnc23)cc1 | 8.42 |
| O=S(=O)(c1ccc2nncn2c1)N(Cc1cc(F)cc(F)c1)c1cc(F)cc(F)c1 | -2.94 |
| Cc1cc(C)cc(Nc2nc(C)cc3nn(CC(=O)Nc4cc(F)cc(F)c4)c(=O)n23)c1 | 13.54 |
| O=C(Cn1nc2nc(Nc3ccc(F)cc3)ccn2c1=O)NCC1CCCO1 (stereo not drawn) | 12.02 |
| COc1ccc(-c2cc3c4nn(CC(=O)Nc5cc(C)ccc5OC)c(=O)n4ccn3n2)cc1 | 8.5 |
| COc1cccc(Oc2nccn3c(=O)n(CC(=O)NCc4cccs4)nc23)c1 | 11.61 |
| Cc1ccc(C)c(NC(=O)Cn2nc3ccc(-c4ccccc4)nn3c2=O)c1 | 5.6 |
| CCOc1ccc(-n2ccn3c(SCC(=O)c4ccc(C)cc4C)nnc3c2=O)cc1 | 5.02 |
| O=C(CSc1nnc2c3cc(-c4ccc(F)cc4)nn3ccn12)NCc1ccc(Cl)cc1 | 0.77 |
| Cc1cc(NC(=O)CSc2nc3ccccc3n3cnnc23)ccc1Br | 14.4 |

The compounds below were run on Candida albicans. Conditions: Concentration 32 ug.mL-1; ASSAY_TEST Inhibition of Fungal Growth; detection method Absorption (OD530).

| Compound | Inhibition [%] |
| --- | --- |
| Cc1ccc(Oc2nccn3c(=O)n(CC(=O)Nc4ccc(Cl)cc4F)nc23)cc1 | 4.29 |
| COc1ccc(-c2cc3c4nn(CC(=O)Nc5c(C)cc(C)cc5C)c(=O)n4ccn3n2)cc1 | -1.73 |
| Cc1nnc2ccc(S(=O)(=O)N(Cc3ccccc3F)c3ccc(F)c(F)c3)cn12 | 2.36 |
| N#Cc1cccc(NC(=O)CSc2nnc3c4cc(-c5ccccc5)nn4ccn23)c1 | 7.44 |
| O=C(Cn1nc2c(SCc3ccc(Cl)cc3)nccn2c1=O)N1CCN(c2ccccc2)CC1 | 4.87 |
| CC(C)NC(=O)CCn1c(=O)c2ccccc2n2c(=O)n(CC#N)nc12 | 0.91 |
| COc1ccc(C(=O)CSc2nnc3c(=O)n(-c4ccc(F)c(F)c4)ccn23)cc1 | 2.03 |
| COc1cccc(CNC(=O)CSc2nnc3c(=O)n(-c4ccc(C)c(C)c4)ccn23)c1OC | 0.37 |
| CCc1cccc(NC(=O)Cn2nc3c(Sc4ccc(C)cc4C)nccn3c2=O)c1 | 5.97 |
| CN(Cc1ccccc1)C(=O)CSc1nnc2c3cc(-c4ccccc4)nn3ccn12 | 2.03 |
| COC(=O)c1ccc(NC(=O)Cn2nc3c(N4CCOCC4)nccn3c2=O)cc1 | 2.39 |
| COc1cccc(NC(=O)Cn2nc3ccc(-c4ccc(Cl)cc4)nn3c2=O)c1 | 2.11 |
| CC(C)Sc1ccc2nn(CC(=O)Nc3ccc(Cl)cc3F)c(=O)n2n1 | 16.98 |
| COc1ccc(-c2cc3c4nn(CC(=O)Nc5cc(Cl)ccc5C)c(=O)n4ccn3n2)cc1 | 1.63 |
| COc1cccc(-n2ccn3c(SCC(=O)Nc4cc(Cl)ccc4OC)nnc3c2=O)c1 | 13.1 |
| O=C(Cn1nc2ccc(SCc3ccc(Cl)cc3)nn2c1=O)Nc1ccccc1 | 9.5 |
| COc1cc(NC(=O)Cn2nc3c(SC4CCCCC4)nccn3c2=O)cc(OC)c1 | 13.52 |
| O=C(Cn1nc2c3cc(F)ccc3ncn2c1=O)Nc1ccc2c(c1)OCO2 | 3.33 |
| Cc1ccc(NC(=O)Cn2nc3c4cc(-c5ccc(C)c(C)c5)nn4ccn3c2=O)c(C)c1 | -0.38 |
| Cc1ccc(-c2cc3c4nn(CC(=O)NCc5ccccc5)c(=O)n4ccn3n2)cc1C | 4.46 |

| Compound | Inhibition [%] |
| --- | --- |
| CCc1nnc2c(S(=O)(=O)N(Cc3ccc(F)cc3)c3cccc(Cl)c3)cccn12 | 5.46 |
| Cc1cccc(-c2nc(CSc3nc4ccccc4n4c(C(C)C)nnc34)c(C)o2)c1 | 8.07 |
| O=C(Cn1nc2ccc(SC3CCCCC3)nn2c1=O)Nc1ccc2c(c1)CCC2 | 2.83 |
| O=C(CSc1nc2ccccc2n2cnnc12)Nc1ccc2c(c1)OCCO2 | 2.01 |
| Cc1oc(-c2ccc(OC(C)C)cc2)nc1CSc1nc2ccccc2n2c(C(C)C)nnc12 | 23.86 |
| Cc1ccc(NC(=O)Cn2nc3c(SC4CCCCC4)nccn3c2=O)cc1 | -2.16 |
| Cc1cc(C)cc(N(Cc2ccccc2F)S(=O)(=O)c2cccn3c(C)nnc23)c1 | 1.9 |
| COc1ccc(NC(=O)Cn2nc3c4cc(-c5ccc(OC)cc5)nn4ccn3c2=O)cc1 | 2.73 |
| COc1ccc(NC(=O)Cn2nc3c(Sc4ccccc4)nc4ccccc4n3c2=O)cc1Cl | 1.75 |
| C=Cc1ccc(CN(c2ccc(F)c(F)c2)S(=O)(=O)c2cccn3cnnc23)cc1 | 2.5 |
| O=S(=O)(c1ccc2nncn2c1)N(Cc1cc(F)cc(F)c1)c1cc(F)cc(F)c1 | 0.05 |
| Cc1cc(C)cc(Nc2nc(C)cc3nn(CC(=O)Nc4cc(F)cc(F)c4)c(=O)n23)c1 | 4.35 |
| O=C(Cn1nc2nc(Nc3ccc(F)cc3)ccn2c1=O)NCC1CCCO1 (stereo not drawn) | 1.89 |
| COc1ccc(-c2cc3c4nn(CC(=O)Nc5cc(C)ccc5OC)c(=O)n4ccn3n2)cc1 | 13.11 |
| COc1cccc(Oc2nccn3c(=O)n(CC(=O)NCc4cccs4)nc23)c1 | 0.8 |
| Cc1ccc(C)c(NC(=O)Cn2nc3ccc(-c4ccccc4)nn3c2=O)c1 | 1.64 |
| CCOc1ccc(-n2ccn3c(SCC(=O)c4ccc(C)cc4C)nnc3c2=O)cc1 | 2.76 |
| O=C(CSc1nnc2c3cc(-c4ccc(F)cc4)nn3ccn12)NCc1ccc(Cl)cc1 | 7.94 |
| Cc1cc(NC(=O)CSc2nc3ccccc3n3cnnc23)ccc1Br | 4.71 |
